From PubChem
Only some compounds are listed: those with a hit (about 4.1% of all), similar ones and a draw of the others.
ssDAF-12 act: S. stercoralis DAF-12 nuclear receptor activators, primary screen, cell-based, luminescence, HEK293, GRIP1 co-expression, lit1-tk-luc; activation, % at 6.8 µM; Nuclear hormone receptor DAF-12 (Strongyloides stercoralis); HEK293 ssDAF-12/GRIP1 lit1-tk-luc reporter; % of 3 µM dafachronic acid response; hit rate 1% among 370,000;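 active = activation above the mean over all tested compounds plus 3 SD, cut at about 0.9% in these data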;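 also: 0% = DMSO-only wells and 100% = 3 µM delta7-dafachronic acid wells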
DAX1 inh-1: DAX1 (NR0B1) inhibitors on StAR promoter, primary screen, cell-based, luminescence, SF-1 (NR5A1), full-length DAX-1; HEK293T StAR-luciferase reporter, SF-1/DAX-1 repression relief; inhibition, % at 6.8 µM; hit rate 1.1% among 370,000;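 active = inhibition above the mean over all tested compounds plus 3 SD, cut at about 3.6% in these data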;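 also: 0% = DAX-1 cells with DMSO and 100% = cells lacking DAX-1 with DMSO; higher inhibition means more luminescence from relief of DAX-1 repression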
hcDAF-12 act: H. contortus DAF-12 nuclear receptor activators, primary screen, cell-based, luminescence, HEK293, lit1-tk-luc reporter. activation, % at 6.8 µM. hit rate 1.4% among 370,000. HEK293 hcDAF-12 lit1-tk-luc reporter; 0% DMSO, 100% Δ7-dafachronic acid;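 active = activation above the mean of all tested compounds plus 3 SD, cut at about 5.5% in these data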;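 also: 100% = response to 3 µM Δ7-dafachronic acid high control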
hgDAF12 agonist: H. glycines DAF-12 receptor agonists, primary screen, cell-based, luminescence, HEK293, GAL4 fusion, UAS-luciferase; hit rate 1.8% among 370,000; activation, % at 6.8 µM; HEK293 GAL4-hgDAF12 UAS-luciferase reporter, agonist luminescence; normalized to butyrate control; AID 687014, 2013; Nuclear hormone receptor DAF-12 (Heterodera glycines), GAL4 fusion;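 active = activation above a cutoff set at the mean of all screened compounds plus 3 SD, cut at about 10% in these data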;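 also: 0% = DMSO wells and 100% = sodium butyrate wells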
DAX1 inh-2: DAX1 (NR0B1) inhibitors, primary screen, cell-based, HEK293, Gal4-DAX1, luciferase luminescence; HEK293 Gal4-DAX1 luciferase reporter; hit rate 0.99% among 340,000; inhibition, % at 6.75 µM; AID 504766, 2011; Nuclear receptor subfamily 0 group B member 1 (Homo sapiens), P51843;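 active = inhibition above the mean over all tested compounds plus 3 SD, cut at about 4.2% in these data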;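 also: 0% = DAX1-transfected cells with DMSO and 100% = empty-vector control cells with DMSO; inhibition shows as a rise in luminescence from relieved DAX1 repression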
Target sequence (P51843 207-470 limits assumed): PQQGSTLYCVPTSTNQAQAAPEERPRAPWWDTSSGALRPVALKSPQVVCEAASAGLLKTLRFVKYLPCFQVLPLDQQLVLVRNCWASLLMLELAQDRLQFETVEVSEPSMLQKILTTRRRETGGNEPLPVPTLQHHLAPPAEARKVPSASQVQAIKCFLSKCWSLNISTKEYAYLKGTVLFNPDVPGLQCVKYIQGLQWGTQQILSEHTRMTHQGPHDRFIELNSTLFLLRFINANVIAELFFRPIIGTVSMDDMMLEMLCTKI
An asterisk follows results filed as active; x = no result shown.

SMILES	ssDAF-12 act	DAX1 inh-1	hcDAF-12 act	hgDAF12 agonist	DAX1 inh-2
CC(=O)c1ccc(NC(=O)N2CCc3ccccc3C2)cc1	-1	-3	0	3	0
Cc1ccc(NCCC(=O)c2cccs2)cc1	1.4*	4.2*	5	12*	2
N/C(=N\OC(=O)c1ccc(Cl)c(Cl)c1)c1ccccn1	1	4.2*	5	11*	0
CC(C)[C@H](NC(=O)C1CCCC1)C(=O)N1CCC[C@H]1C(=O)NCCc1ccccc1Cl	0	0	1	1	x
CSCC[C@H](NC(=O)c1cc([N+](=O)[O-])ccc1Cl)c1nc2ccccc2[nH]1	0	1	5.9*	1	1
CCn1c(COc2ccccc2)nnc1SCC(=O)Nc1ccc(S(=O)(=O)Nc2cc(C)nc(C)n2)cc1	-1	0	-2	3	x
COC(=O)[C@]12C[C@H](CC(=O)NCCCN3CCCC3=O)C(=O)N(Cc3cccc4ccccc34)C1=C[C@H](COCc1ccccc1)O[C@@H]2C	-1	-1	-1	4	x
CCOc1cccc2sc(N(CCN(CC)CC)C(=O)c3ccc(S(=O)(=O)N4CCCCC4)cc3)nc12	2.0*	0	0	0	-1
NC(=O)[C@@H]1CCCN1C(=O)c1ccc2oc(CCc3ccccc3)nc2c1	-1	3.6*	0	5	1
CCCC1CCC2(CC1)CCC2OC(=S)NCc1cccc(OC)c1 (stereo not given)	0	x	-1	3	x
CCCC(=O)Nc1ccc(C(=O)COC(=O)C2CC2)cc1	-1	2	0	4	0
CC(=O)Nc1ccc(-c2cc(C(=O)O)c3cc4ccccc4cc3n2)cc1	1.8*	0	5.9*	3	1
O=C(Nc1ccc2c(c1)OCCO2)c1ccc(Cl)c([N+](=O)[O-])c1	-1	1	3	13*	3
C[C@H]1COc2cc(F)ccc2S(=O)(=O)N1C	-2	-1	-2	-1	x
CC1(C)CCc2c([nH]c3ccccc3c2=O)O1	-1	0	-2	-5	5.5*
COc1cc(/C=N/NC(=O)CN2CCCCC2)ccc1OCc1ccc(Br)cc1	0	2	3	12*	2
O=C(c1ccccc1)c1cc2cc(Cl)ccc2[nH]1	1	1	3	5	2
O=C(CCc1ccccc1)N[C@H]1[C@H](OC(=O)c2ccco2)CCC[C@@]12C(=O)N(Cc1ccccc1)c1ccccc12	-2	-1	-2	-1	x
COC(=O)c1cc(-c2cc3ccccc3s2)c(=O)n2c1CCC2	0	0	3	3	x
CC1(CCc2ccccc2)NC(=O)N(CC(=O)Nc2ccccc2)C1=O (stereo not given)	-1	1	1	6	4.7*
COC[C@H]1O[C@]2(c3ccccc3)CO[C@H]1[C@@H](/C=C/c1ccccc1)C2	-1	0	-1	0	x
O=C(Nc1nc(=O)c2ccccc2s1)c1ccccc1	0	2	5	9	1
Cc1ccccc1Cn1c(=O)n(-c2ccccc2)c(=O)c2ccc(C(=O)NCc3ccco3)cc21	-1	0	1	1	4.6*
Nc1ccc(C(=O)c2cccs2)cn1	0	0	5.8*	3	1
CCN(C(=O)CSc1nnnn1-c1ccc(Cl)cc1)C1CCS(=O)(=O)C1 (stereo not given)	-1	4.0*	0	-1	1
SMILES	ssDAF-12 act	DAX1 inh-1	hcDAF-12 act	hgDAF12 agonist	DAX1 inh-2
COc1ccc(C2C=C(c3ccc(C)cc3)Nc3ncnn32)cc1 (stereo not given)	0	1	2	11*	-1
N#C/C(=C\c1cccs1)C(=O)Nc1ccccn1	1	3	3	7	6.9*
O=C(CSc1nnc(-c2ccccc2F)n1-c1ccccc1)c1ccc2ccccc2c1	-1	0	-1	3	x
Cc1ccccc1C(=O)NC1CCN(CC(=O)NCc2cccs2)CC1	-2	0	-1	3	5.2*
COc1ccc(CNC(=O)Cc2c(C(=O)O)[nH]c3ccccc23)cc1	1	0	0	0	1
N/C(=N\NC(=O)c1cccs1)c1cc2ccccc2oc1=O	0	2	3	11*	4
Cc1ccc(-n2c(SCc3ccc(Cl)c(Cl)c3)nnc2-c2ccc(C(C)(C)C)cc2)cc1	-1	0	-2	1	x
Cc1ccc(-n2nnnc2SCC#N)cc1	-1	0	1	1	1
CCCC1CCC2(CCC(=O)N2CCC#N)CC1 (stereo not given)	-1	-1	2	-3	x
CC(NC(=O)c1ccc2ccccc2n1)c1ccccc1 (stereo not given)	-1	-1	0	-1	5.4*
Cc1ccc2c(c1C)NC(=O)C21N2CCCC2C(C(=O)c2ccc3ccccc3c2)C12C(=O)Nc1ccccc12 (stereo not given)	1.1*	-1	3	2	2
O=C(c1cnc2nc3ccccc3n2c1)c1cc(F)ccc1O	0	3	5.6*	7	0
COc1cc(NC(=O)C2CCCN(S(=O)(=O)c3ccc(C)cc3)C2)cc(OC)c1 (stereo not given)	-2	0	1	-4	x
O=C(OC12CCCN(C1)/C(=C/c1ccccc1)C2)c1ccc(F)cc1 (stereo not given)	-1	1	5	1	x
NC(=O)c1sc2nc(-c3ccccc3)ccc2c1N	-1	1	2	9	3
Cc1nn(-c2ccccc2)c(N)c1N=Nc1cccc(S(=O)(=O)N2CCOCC2)c1	-2	-1	-3	-3	-1
COC(=O)c1ccc2nc(NC(=O)C3CC3)sc2c1	-1	0	0	9	1
COc1cccc(C(=O)Nc2ccc(N(C)C)cc2)c1OC	0	3	2	12*	1
N#Cc1cc2cc(Cl)ccc2[nH]c1=O	-1	4.1*	-1	1	x
CC1CN(C(=S)SCCN2Cc3ccccc3C2=O)CC(C)O1 (stereo not given)	-1	0	4	3	1
CC(=O)Cc1nsc(Nc2ccc3c(c2)OCCO3)n1	0	1	2	12*	2
Cc1cc(NS(=O)(=O)c2ccc(NC(=O)/C=C/c3ccc(C)o3)cc2)nc(C)n1	-2	0	0	-4	4.6*
COc1cc(/C=N/N=C(/N)c2nonc2N)cc(Br)c1OCc1cccc(C)c1	-1	0	-2	7	0
N#C/C(=C(/O)CCl)c1nc2ccccc2[nH]1	1.0*	-2	5	-6	-1
c1ccc(-c2csc(-c3ccncc3)n2)cc1	-1	0	1	3	1
